Reference: the supplement of paper PMC12494721
Where a name gives a salt, the structure may show the parent alone. Values without a mark were called inactive.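 The calls were made as follows: for the amine columns active = adjusted P below 0.05 in both replicates with a change the same way and a mean fold change under 0.8 or over 1.25; inactive = the rest.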

Each molecule was assayed on Escherichia coli IAI1 (assay: fold change of Putrescine concentration vs plate DMSO controls (fold change (ratio)); higher = more amine produced, active = hit call of the paper (significant change in both replicates, either direction)). Conditions: incubation time: 27 h, anaerobic, 37 °C.
In short: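 Anaerobic mGAM cultures of four gut bacterial strains were grown at 37 °C for 27 h in 80 µL wells, starting at OD 0.1 before 1:1 dilution. Compounds were at 20 µM final (sweeteners 50 µM). Whole cultures were extracted with cold acetonitrile/methanol containing 0.1% formic acid and centrifuged. Amines were quantified by LC–triple-quadrupole MS (dynamic MRM) against external calibration curves and drift-corrected within batch. Each value is the fold change versus plate DMSO controls, averaged over 2 biological replicates.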

Structure (SMILES) | fold change of Putrescine concentration
O=C(OCCOCCO)c1ccccc1Nc1cccc(C(F)(F)F)c1 [Etofenamate] (20 µM) | 1.05
CCCCOc1ccc(CC(=O)NO)cc1 [Bufexamac] (20 µM) | 0.929
Cc1scc2c1N(C(=O)CN1CCN(C)CC1)c1ccccc1NC2=O [Telenzepine dihydrochloride] (20 µM) | 1.06
OC[C@H]1O[C@H](O[C@H]2O[C@H](CO)[C@@H](O)[C@H](O)[C@H]2O)[C@H](O)[C@@H](O)[C@@H]1O [Trehalose] (50 µM) | 1
NCCCC(O)(P(=O)(O)O)P(=O)(O)O [Alendronate sodium] (20 µM) | 0.992
CC(=O)Nc1ccc(CC(=O)O)cc1 [Actarit] (20 µM) | 1.35
CCCCc1cc2ccccc2c(OCCN(C)C)n1 [Dimethisoquin hydrochloride] (20 µM) | 1.07
CC[C@H]1OC(=O)C[C@@H](O)[C@H](C)[C@@H](O[C@@H]2O[C@H](C)[C@@H](O[C@H]3C[C@@](C)(O)[C@@H](O)[C@H](C)O3)[C@H](N(C)C)[C@H]2O)[C@@H](CC=O)C[C@@H](C)C(=O)/C=C/C(C)=C/[C@@H]1CO[C@@H]1O[C@H](C)[C@@H](O)[C@@H](OC)[C@H]1OC [Tylosin] (20 µM) | 0.849
CN(C)CCC=C1c2ccccc2C=Cc2ccccc21 [Cyclobenzaprine hydrochloride] (20 µM) | 0.987
CC(=C(CCO)SSCC1CCCO1)N(C=O)Cc1cnc(C)nc1N (stereo in doubt) [Fursultiamine hydrochloride] (20 µM) | 1.09
CCOC(=O)O[C@]1(C(=O)OCCl)CC[C@H]2[C@@H]3CCC4=CC(=O)C=C[C@]4(C)[C@H]3[C@@H](O)C[C@@]21C [Loteprednol etabonate] (20 µM) | 1.25
N[C@@H](CSCCCO)C(=O)O [Fudosteine] (20 µM) | 1.05
CC1=C(C)C(=O)C(C(CCCCCC(=O)O)c2ccccc2)=C(C)C1=O (centres undefined) [Seratrodast] (20 µM) | 1.05
C[C@]12C=CC(=O)C=C1CC[C@@H]1[C@@H]2C(=O)C[C@@]2(C)[C@H]1CC[C@]2(O)C(=O)CO [Prednisone] (20 µM) | 1.07
